The full ranking holds about 68,000 sequences; the median of “fluorescence intensity (a.u.)” is about 9,100, and the highest 2% start at about 16,000. For the sample, the highest values were picked, then their nearest neighbours and some sequences at random.

OsWRKY34, sequence (Q0JBA9 entry or part of it): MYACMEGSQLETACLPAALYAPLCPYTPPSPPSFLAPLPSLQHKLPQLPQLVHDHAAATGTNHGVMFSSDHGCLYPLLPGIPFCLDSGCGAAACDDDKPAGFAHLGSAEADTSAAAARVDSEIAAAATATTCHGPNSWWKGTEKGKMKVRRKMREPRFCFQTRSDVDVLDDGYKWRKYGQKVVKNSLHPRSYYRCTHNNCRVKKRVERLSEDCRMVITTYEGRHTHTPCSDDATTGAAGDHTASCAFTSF

The target in this assay is OsWRKY34 (Oryza sativa, UniProt Q0JBA9 1-250). As to the kind of experiment: protein-binding microarray (RPBM); PBS, 2% BSA, 51.3 ng/ul salmon testes DNA, 50 uM zinc acetate, 200 nM TF, 25 C, 1 h; high values mean tight binding. Conditions: protein: recombinant; tags: N-terminal polyhistidine and DsRed monomer fusion (pET32a); label: CyDye5-dUTP incorporated in the synthesized complementary strand; 3' TTTTT single-stranded linker to array surface; dsDNA, one strand shown. Summed up:
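Using Ni–NTA, transcription factors fused N-terminally to polyhistidine and DsRed were purified after expression in E. coli BL21-CodonPlus. These were incubated at 200 nM with a blocked, double-stranded custom Agilent array for 1 h at 25 °C in a buffer containing 50 µM zinc acetate, and the array was washed. The binding signal is per-feature fluorescence intensity (arbitrary units) on an Axon 4000B scanner.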
With “TGTGTGGTAGTTCGGGGTGGACCTACTTCTAATTATTGGGCGGAGTCACCTAGTGCAG”, the binding signal was 14100 fluorescence intensity (a.u.).

“ATACTAGGCTGTATCTCTCTCGCTCTCTTGTTGTTCCCTCCGGAGTCACCTAGTGCAG”: the binding signal is 18200 fluorescence intensity (a.u.). In the case of “CAGGCGACCACCTCCAGCTCCGCGCCATCTCCATGTCATCCGGAGTCACCTAGTGCAG” it was 10800 fluorescence intensity (a.u.); in that of “TATATATATGTGTGTGTGTGTGTGTGTGTGTGTGTGTGTGCGGAGTCACCTAGTGCAG”, 10100 fluorescence intensity (a.u.). For “TTACAAACAAAAACTCAAAATCCCTTATATTTTGGGACAGCGGAGTCACCTAGTGCAG”, the binding signal was 64700 fluorescence intensity (a.u.). The value for “GGTTTCGTTCGCGAGGAGGAGAGATCTGGTTGGGGAGATGCGGAGTCACCTAGTGCAG” was 9660 fluorescence intensity (a.u.).

Turning to “AGGACACCTTAGCATTCAGCCATCTTATTTCTCTGTATTACGGAGTCACCTAGTGCAG”, the binding signal is 9420 fluorescence intensity (a.u.). The value for “CTTATTTCAAATGTGTGGGTATACATATGTGCACATATATCGGAGTCACCTAGTGCAG” was 8440 fluorescence intensity (a.u.); that for “GGGGATCAGGAGGGATGGGGATTGGGGAGACGAGTGGATGCGGAGTCACCTAGTGCAG” was 8330 fluorescence intensity (a.u.); that for “GGGCTGGTTTGGCTTGGCTGTTACAAAGACAAAGAATGACCGGAGTCACCTAGTGCAG” was 16800 fluorescence intensity (a.u.). On to “GAAATATCAACAACCCTATAAAAAAAGTCAACCCATGTACCGGAGTCACCTAGTGCAG”, for which the binding signal was 9120 fluorescence intensity (a.u.). The value for “GCGCCCTCCGACTCCGACGGCTTCTTGTTCTCGTTGACGCCGGAGTCACCTAGTGCAG” was 8950 fluorescence intensity (a.u.). Consider “TATTTTTTGCATTTTGCTCCCTGATTTGAACTGTATTTCTCGGAGTCACCTAGTGCAG”, for which the binding signal is 8660 fluorescence intensity (a.u.).

Regarding “CCATCAGTTGACCATGTGTTGACCGTTAACTCTCAAGTAACGGAGTCACCTAGTGCAG”, the binding signal was 9190 fluorescence intensity (a.u.). As to “GTTGACTCGCACTTTTTGTAATTATGTGTTACATGGTTTCCGGAGTCACCTAGTGCAG”, the binding signal is 8810 fluorescence intensity (a.u.). With “ATTTTATTGTTGCGGTTGCCAATCAACAACGACGTCATTTCGGAGTCACCTAGTGCAG”, the binding signal was 9550 fluorescence intensity (a.u.). In the case of “TTTTGAGTGCTTTTATTTCTTTATTTCTTTATTTCTTTATCGGAGTCACCTAGTGCAG” it was 9320 fluorescence intensity (a.u.). In the case of “GGTTGTCGTCGTCGTCGTGGCCTACGCCTTCGCTGCTGCTCGGAGTCACCTAGTGCAG” it was 10600 fluorescence intensity (a.u.); in that of “CCGTGCCCACCTGAGCTCGCTTCGCCGCCATTGGCAGCCTCGGAGTCACCTAGTGCAG”, 9100 fluorescence intensity (a.u.); in that of “GAGGCCGGGGTCGGGGCGAGCGAGGCGAGAGGGGAGGAGGCGGAGTCACCTAGTGCAG”, 8910 fluorescence intensity (a.u.).

In the case of “GCGGGGTGCGAGTGGATGGGTGGGCGTAGCGCGTGTCGTGCGGAGTCACCTAGTGCAG”, the binding signal was 10400 fluorescence intensity (a.u.).

“CAGCAGCAGTGGTGGTGGTGGTTTTGGTAGTGGCTGGGAGCGGAGTCACCTAGTGCAG”: the binding signal is 9780 fluorescence intensity (a.u.). Consider “GATGTGAATCACCCTTTGCTTTGCTGAATCTACTCCTACACGGAGTCACCTAGTGCAG”, for which the binding signal is 10600 fluorescence intensity (a.u.). With “AACGATGACGACGTGTGCGCGCTGTTGTTTTTTTGTCCCACGGAGTCACCTAGTGCAG”, the binding signal is 19700 fluorescence intensity (a.u.). In the case of “AAGAGGGCGCGGGTGGCGGGGATGGGCGAGGGGAAGGCGGCGGAGTCACCTAGTGCAG” it was 17700 fluorescence intensity (a.u.). In the case of “CGTTGACTTTTTCTCACATGTTTGACCATTCGTCTTATTCCGGAGTCACCTAGTGCAG” it was 31500 fluorescence intensity (a.u.). The value for “ATGCGTGCGCTCAGCCCATTCTGCTTGTATTTTCAGTACACGGAGTCACCTAGTGCAG” was 11300 fluorescence intensity (a.u.); that for “GTCTCTTTCCGCTGCTTCGTTTCTGTCTCCGGTTTATTCACGGAGTCACCTAGTGCAG” was 18800 fluorescence intensity (a.u.). “ATCCATTTCCAGCTTCGTCTTCATCTTGGCTTGGCGCGCTCGGAGTCACCTAGTGCAG”: the binding signal is 17800 fluorescence intensity (a.u.).

As to “TAGTTTTGTTTAATTCCTGTCTCGGGTTTGGTTGGTTGCTCGGAGTCACCTAGTGCAG”, the binding signal is 19100 fluorescence intensity (a.u.). In the case of “AAAACATGGTACAAATGCATACGCTCACACATGCACACTCCGGAGTCACCTAGTGCAG” it was 8300 fluorescence intensity (a.u.); in that of “TCCCTCCGTTTTTTAATAGATGATGCCGTTGACTTTTTCTCGGAGTCACCTAGTGCAG”, 19300 fluorescence intensity (a.u.).

“TTTGGGCCGGGTTTTTGGTTTCTTCCTTTTTTTTTCTGGGCGGAGTCACCTAGTGCAG”: the binding signal is 12600 fluorescence intensity (a.u.).

On to “CTTTTTATCTCAAATTTGAAAACTTTCAACTTGGATTTGACGGAGTCACCTAGTGCAG”, for which the binding signal is 8520 fluorescence intensity (a.u.). In the case of “ATATAGGTTACGGATTTGTCATTGGTCGTTGTATTCTTTTCGGAGTCACCTAGTGCAG” it was 10600 fluorescence intensity (a.u.); in that of “TATCTTAGGGCATGTTTGGTTGTACGGATCGTACCTGACTCGGAGTCACCTAGTGCAG”, 9620 fluorescence intensity (a.u.). The value for “GCGGGATGGGGAGGCGGCGCCGCGAGGAGGAGGGGATGGGCGGAGTCACCTAGTGCAG” was 11900 fluorescence intensity (a.u.); that for “GTTTGATTTGGTGAGGCGGGCGGTGTGCGCGTGGTGGTCTCGGAGTCACCTAGTGCAG” was 8680 fluorescence intensity (a.u.). The value for “CGGCGGGTTAGGGTTTGGGGTTGGGGTAAGGATAGGAGGGCGGAGTCACCTAGTGCAG” was 14200 fluorescence intensity (a.u.); that for “TCCCCTGTTCTCGTACACAAATTCGCAGCGATCTAATAGTCGGAGTCACCTAGTGCAG” was 8480 fluorescence intensity (a.u.). In the case of “TGGCTCTCTCGCTCCTATGTGGCTATGTCTGTCTACCTAACGGAGTCACCTAGTGCAG”, the binding signal is 10800 fluorescence intensity (a.u.). Consider “ACTTAATCCATTTTCTTTTCTTCTCCTATTTTTCCATCAACGGAGTCACCTAGTGCAG”, for which the binding signal was 9970 fluorescence intensity (a.u.). The value for “CTTTCTTGCAATTTTGGTCTTCTTTCCTTTTGATTTGGTTCGGAGTCACCTAGTGCAG” was 9200 fluorescence intensity (a.u.). In the case of “ATCAACCATGAACCATCCGCGCCCGCGCACCTCCTCCTCTCGGAGTCACCTAGTGCAG” it was 8100 fluorescence intensity (a.u.). The value for “GGAGGAGGGGTGGGGTGTTGAGCCCTGGAGAAGCCACCGCCGGAGTCACCTAGTGCAG” was 21000 fluorescence intensity (a.u.).

The record behind these values is paper PMC7819943, “Rice protein-binding microarrays: a tool to detect cis-acting elements near promoter regions in rice”.
